PLAP activator: activators of human placental alkaline phosphatase. purified PLAP enzyme, luminescent substrate read-out; stronger effect = higher value. 96,000 tested, 1.2% active. activation fold at 20 µM; in the data active = activation fold above about 2
PostGolgi ctrl: yeast control strain growth, post-Golgi counter-screen; 98,000 tested, 5% active; inhibition, % at 10 µM; efflux-deficient yeast background strain, growth absorbance A615, 16 h
DAT uptake mod: changed human dopamine transporter uptake under cocaine IC80. 110,000 tested, 1.3% active. AID 449768. LLC-PK1 hDAT cells, [14C]-dopamine uptake with cocaine IC80; actives deviate in either direction. B-score at 10 µM. Q01959;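 active = Z score or B-score, a plate-position-corrected score, falls beyond the plate's 99.7% confidence bounds, in either direction; inactive = both scores lie inside the 99.7% bounds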
Target sequence (Q01959 whole entry, looked up): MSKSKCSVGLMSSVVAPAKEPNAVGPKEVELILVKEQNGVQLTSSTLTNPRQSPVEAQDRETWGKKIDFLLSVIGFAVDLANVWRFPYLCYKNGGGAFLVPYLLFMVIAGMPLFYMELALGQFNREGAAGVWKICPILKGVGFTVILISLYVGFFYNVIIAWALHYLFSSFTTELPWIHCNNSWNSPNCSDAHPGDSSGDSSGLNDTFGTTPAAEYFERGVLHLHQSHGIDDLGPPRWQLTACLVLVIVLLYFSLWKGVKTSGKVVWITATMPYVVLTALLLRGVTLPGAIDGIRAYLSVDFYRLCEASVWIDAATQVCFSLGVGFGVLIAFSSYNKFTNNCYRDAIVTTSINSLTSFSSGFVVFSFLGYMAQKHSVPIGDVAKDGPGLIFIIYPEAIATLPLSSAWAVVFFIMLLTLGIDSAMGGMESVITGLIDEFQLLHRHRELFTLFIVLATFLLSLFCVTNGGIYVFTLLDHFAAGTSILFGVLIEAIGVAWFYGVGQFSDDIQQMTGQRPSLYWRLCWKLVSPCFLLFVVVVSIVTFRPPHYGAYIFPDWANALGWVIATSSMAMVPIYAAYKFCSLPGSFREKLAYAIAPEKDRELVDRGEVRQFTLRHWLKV
PostGolgi yeast: growth inhibition of a yeast mutant, post-Golgi transport screen; post-Golgi transport phenotypic cell assay; inhibition, % at 10 µM; 98,000 tested, 0.9% active; AID 739;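 note: yeast cells grown in 1536-well plates; yeast grown about 18 h at 30C before absorbance read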
Cav3 T inh: blocks human Cav3.2 T-type calcium channel. Cav3.2-expressing cells, Fluo-4 calcium fluorescence FDSS; stronger effect = lower value. O95180. 100,000 tested, 4% active. B-score at 10 µM. AID 449739;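 active = single-dose well whose peak fluorescence ratio is a statistical outlier from its plate by either plate-standardised score or position-corrected B-score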
Each line names hits and unclear results; the compound was inactive in the other large screens. Only some compounds are listed: those with a hit (about 9.6% of all), similar ones and a draw of the others. Cut-off read from the data, not from the text of the source, unless noted: active = inhibition above about 30%; inactive = the rest.

CCOc1ccc(N(CC(=O)NC(C)(C)C)C(=O)c2ccco2)cc1	none
O=C(CSc1nnc(-c2ccc(Cl)cc2)n1Cc1ccco1)Nc1ccc2c(c1)OCCO2	none (no result: PostGolgi ctrl, PostGolgi yeast)
O=C(O)C1CCN(Cc2cnn(-c3ccccc3)c2-n2cccc2)CC1	none (no result: PLAP activator)
COc1cccc(-c2csc(N3CCN(C(=O)Nc4ccc(F)cc4)CC3)n2)c1	Cav3 T inh -6.5 (no result: PLAP activator, PostGolgi ctrl, PostGolgi yeast)
CCn1ncc(/C=N\NC(=O)c2ccc3c(c2)c(C)c(C)n3Cc2ccccc2)c1C	Cav3 T inh -5.71
c1ccc(-c2oc3ncnc(NCCCn4ccnc4)c3c2-c2ccccc2)cc1	PostGolgi ctrl 66, DAT uptake mod 2.7
COC(=O)CSc1ncc(OC)c(OC)n1	none
CNC(=O)c1c(N)sc2c1CCCCC2	none
Cc1ccc2c(c1)COc1c3ccc(C(=O)NC(C)C)cc3nn1-2	none (no result: PLAP activator, PostGolgi ctrl, PostGolgi yeast)
CCCNC(=O)c1cc2c(C(F)(F)F)nn(C)c2s1	none
COc1cc(CNCc2ccccn2)ccc1OCc1ccc(Cl)cc1Cl	PostGolgi ctrl 49 (no result: PLAP activator)
CCOC(=O)c1sc(-c2ccc(Br)cc2)cc1N	PostGolgi ctrl 45
c1ccc(Cc2ccc(OCCn3cncn3)cc2)cc1	none
O=[N+]([O-])/C=C/c1cn(Cc2ccccc2)c2ccccc12	PostGolgi ctrl 43.0
CC1=CN2C(=NC(=O)CC2(C)C(=O)N(CC(=O)NC2CCCC2)c2ccccc2C)C=C1 (stereo not given)	none (no result: PLAP activator, PostGolgi ctrl, PostGolgi yeast)
COc1cccc(NC(=O)NC2CCN(Cc3nnnn3Cc3ccc(F)cc3)CC2)c1	PLAP activator 2.1
CCOC(=O)c1cccc(NC(=O)CSc2nnc(-c3cccnc3)n2CC)c1	none
CCCCNC(=O)c1onc(CSc2cccc3ccccc23)c1C(=O)O	Cav3 T inh -3.1
CN=C(Nc1ccc2c(c1)OCO2)SC1CC(=O)N(c2ccccc2)C1=O (stereo not given)	none (no result: PLAP activator)
COc1ccc(-c2cnc(SCC(=O)Nc3ccc4c(c3)OCO4)n2Cc2ccco2)cc1	Cav3 T inh -4.1
Cc1cc(C2C(=O)C(C(=O)c3ccc(Cl)cc3)C(=O)CC2(C)C)on1 (stereo not given)	none
CN(C)S(=O)(=O)N1CCN(CC(O)COc2ccc3cc(Br)ccc3c2)CC1 (stereo not given)	PostGolgi ctrl 41.1
CCOc1ccc(NS(=O)(=O)c2ccc(SC)cc2)cc1	Cav3 T inh -5.9 (no result: PLAP activator)
O=C(NCc1ccccn1)C1CCN(S(=O)(=O)N2CCCC2)CC1	PostGolgi ctrl 39
C=CCn1c(SCC(=O)Nc2ccccc2)nc2scc(-c3cccs3)c2c1=O	Cav3 T inh -5.09
CCOC(=O)c1ccc(Oc2cc(C)nc(SC)n2)cc1	none
CC(C(=O)N1CCN(c2ccc(Cl)cc2)CC1)c1ncc(C(F)(F)F)cc1Cl (stereo not given)	none
COc1ccc(C2=NC(C(F)(F)F)(C(F)(F)F)c3c(n(C)c(=O)n(C)c3=O)N2)cc1	PostGolgi yeast 92.4
CCCOc1ccccc1N/C(=N/c1nc(C)cc(C)n1)NC(=O)COc1ccc(OC)cc1	PLAP activator 2.4, PostGolgi yeast 40, Cav3 T inh -5
COc1ccc(S(=O)(=O)N2CCN(Cc3ccc(Cl)cc3)CC2)cc1	none
COc1ccc(-n2nnnc2SCC(=O)Nc2nc3c(s2)CCCC3)cc1	none
CC1=C(C)CS(=O)N(S(=O)(=O)c2ccc(Cl)cc2)C1 (stereo not given)	Cav3 T inh -7.4
CC(C)(C)NS(=O)(=O)c1ccc2nc(NC(=O)Cc3cccs3)sc2c1	Cav3 T inh -4.2
Cc1cccc(N=C2N=C(N)c3ccccc32)c1	PostGolgi ctrl 33
CCN(CC)CCNC(=O)c1ccc(N2CCCCC2)c(NS(=O)(=O)c2ccc(C)cc2)c1	none
O=C1OCC(CO)(CO)N=C1NNc1ccc(Cl)c(Cl)c1	PostGolgi yeast 92
Cc1ccc(CSc2nc3c(c(N(C)C)n2)CCCC3)cc1	PostGolgi ctrl 41
O=C(CCc1ccc(S(=O)(=O)NC2CCCCC2)cc1)N(Cc1ccccc1)Cc1ccccc1	Cav3 T inh -5.8
Nc1ncc(Br)cc1S(=O)(=O)NCCC(=O)Nc1cccc(Cl)c1	none
O=P1(Nn2cnnc2)C=C(c2ccccc2)OC(c2ccccc2)=C1	none
O=C1C=C(c2ccc(Cl)cc2)OC2(CCCC2)O1	DAT uptake mod -2.6
O=C(N=Nc1c(O)[nH]c2ccc(Br)cc12)c1ccccc1-n1cccc1	PostGolgi ctrl 37 (no result: DAT uptake mod, Cav3 T inh)
Cc1ccccc1N(CC(=O)Nc1ccccc1C(=O)O)S(C)(=O)=O	none
N#CCC(=O)Nc1ncn(Cc2ccccc2Cl)n1	none
Cc1cccc(C)c1OCC(=O)N=Nc1c(O)[nH]c2ccc(Br)cc12	PostGolgi ctrl 38 (no result: DAT uptake mod, Cav3 T inh)
Cc1nc(CSc2nnc3scc(-c4ccc(Cl)cc4)n23)cs1	none
CC1CCCC(C)N1C(=O)COC(=O)c1ccc(O)cc1 (stereo not given)	none
CC(C)N(C(=O)CSc1nnnn1C1CCCC1)C(C)C	Cav3 T inh -3.7
Cn1nc(C(=O)N2CCOCC2)c2ccccc2c1=O	none (no result: PostGolgi ctrl, PostGolgi yeast)
Oc1ccc(-c2[nH]nc(-c3ccccc3)c2-c2nc3ccccc3[nH]2)cc1	Cav3 T inh -5.5
CCN(CC)S(=O)(=O)c1ccc(NC(=O)CCC2CCCCC2)cc1	PLAP activator 2.9, Cav3 T inh -4.4
Cc1nc2cc(-c3ccc(Cl)cc3)nn2c(C)c1CCC(=O)NCc1ccco1	PostGolgi ctrl 32
CC(NC(=O)NC1CCCCC1)C(c1cccs1)N1CCN(Cc2ccccc2)CC1 (stereo not given)	none (no result: PLAP activator)
OC(COc1ccc2cc(Br)ccc2c1)CN1CCN(c2ccccn2)CC1 (stereo not given)	PostGolgi ctrl 37.2
CCCCOc1ccc(C(=O)N2CC(C)OC(C)C2)cc1 (stereo not given)	none
Cc1nn(-c2ccccc2)c2c1C(=O)N(c1ccccc1)C(=O)C(C)(C)C2	PostGolgi ctrl 35.5
c1ccc(-c2csc(N3CCOCC3)n2)cc1	none
Cc1ccc(NC(=O)C(c2ccc(Cl)cc2)N2CCCCC2)cc1 (stereo not given)	Cav3 T inh -7
CC1CCCN(C(=O)CSCC(=O)Nc2nc(-c3cccs3)cs2)C1 (stereo not given)	PostGolgi ctrl 63.5, Cav3 T inh -5.23
COc1ccccc1OCC(=O)Nc1ccc(S(=O)(=O)Nc2nc(C)cc(C)n2)cc1	DAT uptake mod 3.53
CCn1c(SCC(=O)Nc2cc(C)on2)nc2c(c1=O)SC(C)C2 (stereo not given)	none
CC1=C(C(=O)Nc2ccccc2)C(c2ccco2)C(C#N)=C(SCC(=O)Nc2cccc(C)c2C)N1 (stereo not given)	Cav3 T inh -5.4

Screens as filed in PubChem.
